# PAFAH2 inh: PAFAH2 enzyme inhibitors, primary screen, biochemical, fluorescence polarization, human; recombinant PAFAH2, FP-rhodamine activity probe; inhibition, % at 3.39 µM; 0.99% of 340,000 active;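 active means inhibition above the mean over all tested compounds plus 3 SD, cut at about 30% in these data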;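 further: inhibitors block probe labeling of enzyme so polarization drops; 0% = enzyme with DMSO and 100% = wells lacking PAFAH2 protein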
# PAFAH1B3 inh: PAFAH1B3 enzyme inhibitors, primary screen, biochemical, fluorescence polarization, human. 0.28% of 340,000 active. Platelet-activating factor acetylhydrolase IB subunit alpha1 (Homo sapiens), Q15102. inhibition, % at 3.39 µM. recombinant PAFAH1B3, FP-rhodamine probe;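 active means inhibition above the screen-wide average of all tested compounds plus 3 SD, cut at about 25% in these data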;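 further: 0% = enzyme with DMSO only and 100% = wells lacking PAFAH1B3 protein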
# PAFAH1B2 inh: PAFAH1B2 enzyme inhibitors, primary screen, biochemical, fluorescence polarization, human | AID 492953, 2010 | 1.2% of 340,000 active | recombinant PAFAH1B2, FP-rhodamine activity probe | Platelet-activating factor acetylhydrolase IB subunit alpha2 (Homo sapiens), P68402 | inhibition, % at 3.39 µM;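 active means inhibition above the mean of all tested compounds plus 3 SD, cut at about 24% in these data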;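 further: 0% = enzyme with DMSO and 100% = wells lacking PAFAH1B2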
# TCR CD3 inh: inhibitors of human TCR-CD3 interaction, primary screen, biochemical, fluorescence, TAMRA-labeled TCR probe; T-cell receptor (TCR); inhibition, % at 9.4 µM; 0.37% of 360,000 active; AID 651800, 2012; in the data active means inhibition above about 19%;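 further: recombinant mutant TCR 2C K166C tagged with TAMRA read by polarization; 0% = receptor in buffer alone and 100% = receptor with positive control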
# pPAFAH FP inh: pPAFAH enzyme inhibitors, primary screen, biochemical, fluorescence polarization, human; Platelet-activating factor acetylhydrolase (Homo sapiens), Q13093; recombinant pPAFAH, FP-rhodamine probe fluorescence polarization; inhibition, % at 3.39 µM; 1.5% of 330,000 active;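 active means inhibition above the mean inhibition across the screen plus 3 SD, cut at about 25% in these data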;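 further: inhibitors block binding of the rhodamine activity-based probe so polarization drops; 0% = enzyme with DMSO and 100% = wells lacking pPAFAH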
# Target sequence (Q13093 whole entry, looked up): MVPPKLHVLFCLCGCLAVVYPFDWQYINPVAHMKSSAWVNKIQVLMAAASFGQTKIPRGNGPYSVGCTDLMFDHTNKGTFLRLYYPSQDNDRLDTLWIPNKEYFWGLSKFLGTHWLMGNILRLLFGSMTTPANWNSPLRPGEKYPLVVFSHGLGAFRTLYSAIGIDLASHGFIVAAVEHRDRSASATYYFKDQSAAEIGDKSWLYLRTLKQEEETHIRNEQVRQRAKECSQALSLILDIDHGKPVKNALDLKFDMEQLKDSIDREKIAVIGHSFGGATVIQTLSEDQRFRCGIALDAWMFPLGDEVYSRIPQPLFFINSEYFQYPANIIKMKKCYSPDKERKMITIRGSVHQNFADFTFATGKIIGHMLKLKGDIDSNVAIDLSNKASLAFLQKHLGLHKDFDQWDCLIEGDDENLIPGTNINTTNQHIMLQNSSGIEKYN
# PAFAH2 FP conf: PAFAH2 enzyme inhibitors, confirmation, biochemical, fluorescence polarization, human; recombinant PAFAH2, FP-rhodamine activity probe; shares compounds with PAFAH2 inh; inhibition, % at 3.39 µM; 65% of 2,300 active;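 active means mean inhibition over three repeats above a set limit taken from the earlier primary screen, cut at about 30% in these data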;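 further: inhibitor blocks binding of rhodamine activity probe so polarization falls; 0% = enzyme with DMSO and 100% = wells lacking PAFAH2 protein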
# Starred values were filed as active, the others as inactive; · = no result given. The list is not random: actives were taken first. Their share in the collection is about 2.7%.
SMILES,PAFAH2 inh,PAFAH1B3 inh,PAFAH1B2 inh,TCR CD3 inh,pPAFAH FP inh,PAFAH2 FP conf
CCN(CC)S(=O)(=O)c1cccc(NC(=O)C2CC(=O)N(c3ccc4c(c3)OCCO4)C2)c1 (stereo unspecified),0,6,-1,-6,0,·
CSCCC1NC(=O)C(C(C)=NNC(N)=O)=C1O (stereo unspecified),-9,9,5,0,·,·
N#Cc1cccc(NC(=O)CSc2sc3c(O)cc(=O)[nH]c3c2C#N)c1,40*,13,15,11,0,-2
Cc1nc2nc(N)nn2c(C)c1C/C=C/c1ccccc1,2,7,2,0,-1,·
CCN(C(=O)c1ccc2c(=O)n3c(nc2c1)CCCCC3)c1cc(OC)ccc1OC,3,3,0,2,-4,·
Cc1ccc(S(=O)(=O)N2CCOCC2)cc1NC(=O)COC(=O)/C=C/c1ccco1,46*,10,5,-3,6,45*
CC(=O)Nc1ccc(C(=O)OCC(=O)N(C)C2CCCCC2)cc1,32*,-1,2,-3,-7,27
O=C(CCS(=O)(=O)c1ccc(Cl)cc1)N1CCN(S(=O)(=O)c2cccs2)CC1,51*,18,10,-5,5,40*
Cc1ccc(-c2n[nH]c(=S)c3ccccc23)cc1S(=O)(=O)NCC1CCCO1 (stereo unspecified),5,-2,3,-7,3,·
C=CCNC(=O)c1onc(CSc2cc(C)cc(C)c2)c1C(=O)O,38*,5,6,-4,0,23
Cc1ccc(CNC(=O)CCSCc2ccc(C)cc2)cc1,5,2,15,4,10,·
CCN(CC(=O)Nc1c(F)cccc1F)C(=O)c1ccc(N2CCCC2)c([N+](=O)[O-])c1,0,4,1,5,-1,·
COc1ccc(C(=O)C(=O)N2CCN(C(=O)c3cc(C(F)(F)F)cc(C(F)(F)F)c3)CC2)cc1OC,·,·,·,7,·,·
CCc1sc(/C=C(/C#N)C(N)=S)cc1[N+](=O)[O-],31*,10,12,-2,·,25
CN(C)c1cccc(C(=O)OCC(=O)NC2CCCC2)c1,77*,7,5,3,23,78*
CCOC(=O)c1[nH]c2ccc(Cl)cc2c1-c1ccccc1,-5,0,2,-4,1,·
COCCN(C(=S)Nc1c(C)cccc1C)C(C)c1cccs1 (stereo unspecified),51*,-2,1,-3,2,39*
O=c1c2ccccc2cnn1Cc1nnc(-c2cccs2)o1,-6,10,0,-2,4,·
O=C(NC1CC1)[C@@H]1CSC2c3ccccc3C(=O)N21 (stereo partly specified),-1,2,3,-5,4,·
CSc1ncccc1C(=O)OCC(=O)Nc1ccc(C)c(S(=O)(=O)N2CCOCC2)c1,29,1,3,0,6,·
COc1ccc(NC(=O)CCCN2C(=O)/C(=C\c3ccco3)SC2=S)cc1,-1,6,1,-10,14,·
Cc1ccc(NC(=O)COC(=O)CC2CC3CCC2C3)cc1S(=O)(=O)N1CCOCC1 (stereo unspecified),69*,3,5,4,11,65*
O=C(COC(=O)c1cccc(S(=O)(=O)N2CCCCCC2)c1)Nc1ccccc1,66*,5,-1,1,·,60*
O=C1OC(C(=O)NCc2ccccc2)Cc2ccccc21 (stereo unspecified),35*,12,5,6,1,20
S=c1[nH]nc(-c2ccco2)n1/N=C/c1cccc(Cl)c1Cl,27,12,8,5,20,·
SMILES,PAFAH2 inh,PAFAH1B3 inh,PAFAH1B2 inh,TCR CD3 inh,pPAFAH FP inh,PAFAH2 FP conf
CSCCC(NS(=O)(=O)c1ccc2ccccc2c1)C(=O)O (stereo unspecified),6,6,11,4,0,·
Cc1cc(C)c(S(=O)(=O)N2CCN(C(=O)N3CCCCC3)CC2)c(C)c1,34*,8,-3,0,1,30*
O=C(Nc1ccncc1)C1CC(=O)N(Cc2ccccc2)C1 (stereo unspecified),-1,14,6,1,·,·
O=C(COC(=O)/C=C/c1ccccc1)NCC1CCCO1 (stereo unspecified),37*,-1,3,8,11,23
CC(=O)N1c2ccc(S(=O)(=O)N(C)Cc3ccco3)cc2CC1C (stereo unspecified),7,4,1,6,1,·
CC(=O)N1CCN(C(=O)COc2ccc3oc4c(c3c2)CCCC4)CC1,15,6,0,-5,7,·
CCN(CC)c1ccc(C(=O)OCC(=O)Nc2sccc2C#N)cc1,47*,-6,-3,2,9,54*
C=CCn1c(O)c(C=Nc2ccc(Cc3ccncc3)cc2)c(=O)[nH]c1=S,32*,4,7,7,9,21
CC(=O)Nc1ccc(NC2=CC(=O)c3ccccc3C2=O)cc1,4,12,2,6,5,·
O=C(COC(=O)/C=C/c1ccc(OC(F)F)cc1)Nc1cccc(S(=O)(=O)N2CCOCC2)c1,53*,9,-2,1,2,40*
Cc1ccc(C(=O)OCC(=O)Nc2ccc3c(c2)OCO3)cc1S(=O)(=O)N1CCOCC1,74*,4,-2,-7,21,76*
O=C(c1ccc(F)c(F)c1)N1CCCc2ccccc21,-2,9,7,7,1,·
CCC(=O)c1ccc(OC(=O)N2CCOCC2)cc1,35*,5,1,-10,24,21
c1ccc(COc2ccccc2CNC23CC4CC(CC(C4)C2)C3)cc1,-3,4,2,-3,-4,·
COc1cc(N)c(Cl)cc1C(=O)OCC(=O)N(C)C1CCCCC1,55*,9,7,2,3,30*
Cc1nc(S/C(=C/c2ccc(-c3ccc(Cl)cc3)o2)C(=O)O)n[nH]1,19,5,9,5,11,·
CCCCC(=O)Nc1ncc(S(=O)(=O)c2ccc([N+](=O)[O-])cc2)s1,8,0,1,4,-2,·
COc1ccccc1NS(=O)(=O)c1ccc(O)c(C(=O)OCC(=O)c2ccc(Cl)cc2Cl)c1,38*,4,13,2,10,23
O=S(=O)(c1ccc(Cl)s1)N1CCCCC1,2,3,11,3,0,·
CN(CC(=O)Nc1cccc(F)c1)C(=O)c1cccc(S(=O)(=O)N2CCN(c3ccc(F)cc3)CC2)c1,-8,12,4,2,·,·
Cc1ccc(C(=O)OCC(=O)c2ccc(Cl)s2)s1,74*,1,2,10,16,66*
